Results from article PMC12864922, “TDP-43 directly inhibits mRNA accumulation in neurites through modulation of mRNA stability”.
Positions count from the first letter of the chain named. Whole data set: some 9,900 sequences, median “r (bound/input frequency ratio)” near 0.7, cut for the highest 2% near 6.5. Many of the other results were omitted from the sample, so the highest values are more common in it than they were.

B1: ENSMUSG00000061578.324|Ksr2|150:154 (ssRNA)
RNA: GGGAGUUCUACAGUCCGACGAUCGCUUCGAUAUCCGCAUGCUAGUAGCUCAAUGACCCAGUGGGUCACAGUUCUAGGCGCUCCAAGGAAGCCAGGGGAGGGGGACUCCUCAGGAAGGAGUGACCAGUCACCUGCCUCCCAGGGUUCUGCCUUGCCCUUAAGCUAGGGUCCUUCAAGCAUCCACAGACUUAGACACACGUGGUAACAUGCUUGUAAUCCUGGCACUCUGGAGGCUGAGGCAGGAGGAUAACAAGUCUAGACUAUAUAUGAUUUCUGAGGGUCUGUUAGUGAAUAAGUACCUGGACUCUUGCGGUCGCACUAGUGUGGAAUUCUCGGGUGUCAAGG
B2: ENSMUSG00000032194.279|Kank2 (ssRNA)
RNA: GGGAGUUCUACAGUCCGACGAUCGCUUCGAUAUCCGCAUGCUAAUGAACAGAUAGAUGAAUGGAUGGAUGGACAGGUGGGUGGAUGGAUGGGUGGACGGAUGAGUGUGGGGUGGGUGGAUGGAUAAAUGAGCAAUGGAUGAGAAACUGGGUUGGCUGGUGGGUAGAUGUCAUGAUGGAGUCUUUGCACGUGUAUGAAACAGAAAACCAAACUUCAGGACAGACAGCUGCUGGUGUCUCUGGAUGCUCACAGCCUAGGGCACAUUUGAAAGGUCGUGCUCUGAGCUGAGCCCUGAGUUCCAGCCCUCUUGCGGUCGCACUAGUGUGGAAUUCUCGGGUGUCAAGG
B3: ENSMUSG00000032194.277|Kank2 (ssRNA)
RNA: GGGAGUUCUACAGUCCGACGAUCGCUUCGAUAUCCGCAUGCUAAUGGAUGGAUGAAUGAACAGAUAGAUGAAUGGAUGGAUGGACAGGUGGGUGGAUGGAUGGGUGGACGGAUGAGUGUGGGGUGGGUGGAUGGAUAAAUGAGCAAUGGAUGAGAAACUGGGUUGGCUGGUGGGUAGAUGUCAUGAUGGAGUCUUUGCACGUGUAUGAAACAGAAAACCAAACUUCAGGACAGACAGCUGCUGGUGUCUCUGGAUGCUCACAGCCUAGGGCACAUUUGAAAGGUCGUGCUCUGAGCUGAGCCCCUCUUGCGGUCGCACUAGUGUGGAAUUCUCGGGUGUCAAGG
B4: ENSMUSG00000032194.276|Kank2 (ssRNA)
RNA: GGGAGUUCUACAGUCCGACGAUCGCUUCGAUAUCCGCAUGCUAGAAUAGAUGGAUGGAUGAAUGAACAGAUAGAUGAAUGGAUGGAUGGACAGGUGGGUGGAUGGAUGGGUGGACGGAUGAGUGUGGGGUGGGUGGAUGGAUAAAUGAGCAAUGGAUGAGAAACUGGGUUGGCUGGUGGGUAGAUGUCAUGAUGGAGUCUUUGCACGUGUAUGAAACAGAAAACCAAACUUCAGGACAGACAGCUGCUGGUGUCUCUGGAUGCUCACAGCCUAGGGCACAUUUGAAAGGUCGUGCUCUGAGCUCUCUUGCGGUCGCACUAGUGUGGAAUUCUCGGGUGUCAAGG
B5: ENSMUSG00000032194.273|Kank2|97:101;184:188 (ssRNA)
RNA: GGGAGUUCUACAGUCCGACGAUCGCUUCGAUAUCCGCAUGCUAGUGGAUGGAUGCAUAAAUGAAUAGAUGGAUGGAUGAAUGAACAGAUAGAUGAAUGGAUGGAUGGACAGGUGGGUGGAUGGAUGGGUGGACGGAUGACACACGGGUGGGUGGAUGGAUAAAUGAGCAAUGGAUGAGAAACUGGGUUGGCUGGUGGGUAGAUGUCAUGAUGGAGUCUUUGCACGUCAUACAAACAGAAAACCAAACUUCAGGACAGACAGCUGCUGGUGUCUCUGGAUGCUCACAGCCUAGGGCACAUUUGACUCUUGCGGUCGCACUAGUGUGGAAUUCUCGGGUGUCAAGG
B6: ENSMUSG00000032194.274|Kank2 (ssRNA)
RNA: GGGAGUUCUACAGUCCGACGAUCGCUUCGAUAUCCGCAUGCUAGGAUGCAUAAAUGAAUAGAUGGAUGGAUGAAUGAACAGAUAGAUGAAUGGAUGGAUGGACAGGUGGGUGGAUGGAUGGGUGGACGGAUGAGUGUGGGGUGGGUGGAUGGAUAAAUGAGCAAUGGAUGAGAAACUGGGUUGGCUGGUGGGUAGAUGUCAUGAUGGAGUCUUUGCACGUGUAUGAAACAGAAAACCAAACUUCAGGACAGACAGCUGCUGGUGUCUCUGGAUGCUCACAGCCUAGGGCACAUUUGAAAGGUCCUCUUGCGGUCGCACUAGUGUGGAAUUCUCGGGUGUCAAGG
B7: ENSMUSG00000032194.275|Kank2 (ssRNA)
RNA: GGGAGUUCUACAGUCCGACGAUCGCUUCGAUAUCCGCAUGCUAAUAAAUGAAUAGAUGGAUGGAUGAAUGAACAGAUAGAUGAAUGGAUGGAUGGACAGGUGGGUGGAUGGAUGGGUGGACGGAUGAGUGUGGGGUGGGUGGAUGGAUAAAUGAGCAAUGGAUGAGAAACUGGGUUGGCUGGUGGGUAGAUGUCAUGAUGGAGUCUUUGCACGUGUAUGAAACAGAAAACCAAACUUCAGGACAGACAGCUGCUGGUGUCUCUGGAUGCUCACAGCCUAGGGCACAUUUGAAAGGUCGUGCUCCUCUUGCGGUCGCACUAGUGUGGAAUUCUCGGGUGUCAAGG
B8: ENSMUSG00000032194.274|Kank2|91:95;178:182 (ssRNA)
RNA: B6 RNA with G134C, U135A, G136C, U137A, G138C, G221C, U222A, A223U, U224A, G225C
B9: ENSMUSG00000032194.278|Kank2 (ssRNA)
RNA: GGGAGUUCUACAGUCCGACGAUCGCUUCGAUAUCCGCAUGCUAGGAUGAAUGAACAGAUAGAUGAAUGGAUGGAUGGACAGGUGGGUGGAUGGAUGGGUGGACGGAUGAGUGUGGGGUGGGUGGAUGGAUAAAUGAGCAAUGGAUGAGAAACUGGGUUGGCUGGUGGGUAGAUGUCAUGAUGGAGUCUUUGCACGUGUAUGAAACAGAAAACCAAACUUCAGGACAGACAGCUGCUGGUGUCUCUGGAUGCUCACAGCCUAGGGCACAUUUGAAAGGUCGUGCUCUGAGCUGAGCCCUGAGUUCUCUUGCGGUCGCACUAGUGUGGAAUUCUCGGGUGUCAAGG
B10: ENSMUSG00000032194.272|Kank2|103:107;190:194 (ssRNA)
RNA: GGGAGUUCUACAGUCCGACGAUCGCUUCGAUAUCCGCAUGCUAGGGUGGGUGGAUGGAUGCAUAAAUGAAUAGAUGGAUGGAUGAAUGAACAGAUAGAUGAAUGGAUGGAUGGACAGGUGGGUGGAUGGAUGGGUGGACGGAUGACACACGGGUGGGUGGAUGGAUAAAUGAGCAAUGGAUGAGAAACUGGGUUGGCUGGUGGGUAGAUGUCAUGAUGGAGUCUUUGCACGUCAUACAAACAGAAAACCAAACUUCAGGACAGACAGCUGCUGGUGUCUCUGGAUGCUCACAGCCUAGGGCACCUCUUGCGGUCGCACUAGUGUGGAAUUCUCGGGUGUCAAGG
B11: ENSMUSG00000061578.522|Ksr2 (ssRNA)
RNA: GGGAGUUCUACAGUCCGACGAUCGCUUCGAUAUCCGCAUGCUAGGAGCUCUUGCCUAACACACACCAAGCCCCAAGUUCCAUCCCCAGUCCCACACAAACCAGAUAUGAUGGUGUGUGCCUAUGUCCCCCACACACGAGAGAGCUGGAGGCAGGAGGAUCAGAAGUUCAGGGCCAUCCUUAAUCAUACAGUGAGCUUGAGAGCAACCUGGGCUACAUGUGACCCUAAUAACUUUUGUAAAUUCAGCACACUUGGCACCUCACACUCCAUGUCCAUAUACUGCAUGUGCCACACACACACACACCUCUUGCGGUCGCACUAGUGUGGAAUUCUCGGGUGUCAAGG
B12: ENSMUSG00000028439.215|Fam219a (ssRNA)
RNA: GGGAGUUCUACAGUCCGACGAUCGCUUCGAUAUCCGCAUGCUAACCUGGGUUCUGGUCCCAGCCUCGGCAUUCUCCCUGAGCUCCUAAGCAAUUCCCAGGCUUCUCUAGGGCUUCAGUUCUCACAACUGGAAAAUAAAGAGUAGCUGACAUCACCGACAGAGUCUUUUCAUACCAGAAGGAAUUUCUUCACAGGAGUUUCUGCAAAAGACUAUGACAUCUGUGUGUCUGUGGUCUCACGAGGUACCUGGAGGUGUAUGUGCACGGACAUGGGAAGUACGUGAAGAUUUAUUUCGGGAAAAGUGCUCUUGCGGUCGCACUAGUGUGGAAUUCUCGGGUGUCAAGG
B13: ENSMUSG00000022095.99|Fam160b2 (ssRNA)
RNA: GGGAGUUCUACAGUCCGACGAUCGCUUCGAUAUCCGCAUGCUAGCCCCCUCUUCCUGCUCUACCCUCCUGGAGGCUGUUGCAAAAUUCCCAACUGCCUCCUGGCAGAGGCCCAAAGUAUGCUCUGCGCCCAGGCGGGGGCAGCUGCUAACAAGAGCCCUGGCGCAGCUGCAGCCAGGGCAGGCGAGAGCCUUGGAGCUGGGUGCCAGGCUCCAGCUCCAGCUCCAGCUGGUUCCUCUCUGGCGCCUUCUGAACCCGUCUCAGCAAGUCCGAAACACCUGGGCAGAGAGGUCAUUGACCAGGGACUCUUGCGGUCGCACUAGUGUGGAAUUCUCGGGUGUCAAGG

The binders below were run against TDP-43 (Homo sapiens, UniProt Q13148 1-414) (assay: RNA Bind-n-Seq with designed 260-mer pool; 25 mM Tris-HCl, 150 mM KCl, 3 mM MgCl2, BSA (printed 500 mg/mL), 20 units/mL SUPERase IN; pH not stated; 500 nM RNA pool, 1 h, 4 C; TDP-43 5, 50, 500 nM; high values mean tight binding). Details: protein: recombinant; tags: SBP (GST cleaved off with PreScission; pGEX-GST-SBP).
Sequence of TDP-43 (Q13148 whole entry): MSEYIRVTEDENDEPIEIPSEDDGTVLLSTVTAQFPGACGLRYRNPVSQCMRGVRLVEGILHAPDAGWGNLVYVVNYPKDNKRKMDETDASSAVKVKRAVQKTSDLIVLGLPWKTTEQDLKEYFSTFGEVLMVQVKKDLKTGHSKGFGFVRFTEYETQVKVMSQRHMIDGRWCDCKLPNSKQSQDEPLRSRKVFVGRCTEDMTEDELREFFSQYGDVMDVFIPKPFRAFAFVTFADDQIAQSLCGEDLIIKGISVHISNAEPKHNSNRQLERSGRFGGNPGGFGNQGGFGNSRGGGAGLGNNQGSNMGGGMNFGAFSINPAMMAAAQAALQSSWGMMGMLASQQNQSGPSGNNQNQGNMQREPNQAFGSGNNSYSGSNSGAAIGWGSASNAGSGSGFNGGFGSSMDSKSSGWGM
In short: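 An in vitro-transcribed pool of 260-nt 3′ UTR oligos (500 nM) was incubated for 1 h at 4 °C with recombinant SBP-tagged TDP-43 at 5, 50 or 500 nM held on streptavidin beads. The buffer contained 25 mM Tris-HCl, 150 mM KCl, 3 mM MgCl2, BSA and SUPERase IN. Biotin-eluted bound RNA was sequenced, and binding, R, is each oligo's normalized read abundance in the bound sample over that in input.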

| Binder | binding signal |
| --- | --- |
| B1 | 0.658 R (bound/input frequency ratio) |
| B2 | 5.39 R (bound/input frequency ratio) |
| B3 | 7.21 R (bound/input frequency ratio) |
| B4 | 6.02 R (bound/input frequency ratio) |
| B5 | 6.83 R (bound/input frequency ratio) |
| B6 | 6.07 R (bound/input frequency ratio) |
| B7 | 7.07 R (bound/input frequency ratio) |
| B8 | 5.59 R (bound/input frequency ratio) |
| B9 | 5.8 R (bound/input frequency ratio) |
| B10 | 5.68 R (bound/input frequency ratio) |
| B11 | 2.82 R (bound/input frequency ratio) |
| B12 | 1.67 R (bound/input frequency ratio) |
| B13 | 0.917 R (bound/input frequency ratio) |
